According to the supplement of paper PMC7366291:
Where a name gives a salt, the structure may show the parent alone. ± gives the standard deviation.

test system: Danio rerio Tg(wt1b:EGFP) embryo, pronephros; test: glomerular separation, fold change vs DMSO control; higher = glomeruli further apart (abnormal); settings: 25 µM; exposure: 24-48 hpf
Procedure, shortened: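 Dechorionated Tg(wt1b:EGFP) zebrafish embryos were incubated at 28.5°C from 24 to 48 hpf with 25 μM compound in HEPES-buffered E3 containing 0.5% DMSO and 0.003% PTU. Distances and angles between 16 manually set points on maximum projections of dorsal pronephros images were measured in Fiji, with values over 2 SD from the feature mean excluded. Each feature is a fold change relative to the mean of same-day DMSO-treated embryos.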

| Structure (SMILES) | glomerular separation |
| --- | --- |
| CCC[C@H](N[C@@H](C)C(=O)N1[C@H](C(=O)O)C[C@@H]2CCCC[C@@H]21)C(=O)OCC [Perindopril] | 0.827 ± 0.34 |
| CC(=O)O[C@]1(C(C)=O)CC[C@H]2[C@@H]3C=C(C)C4=CC(=O)CC[C@@H]4[C@H]3CC[C@@]21C [Nomegestrol acetate] | 1.02 ± 0.29 |
| Fc1ccc([C@@H]2CCNC[C@H]2COc2ccc3c(c2)OCO3)cc1 [Paroxetine Hydrochloride] | 0.594 ± 0.17 |
| O=C(O)Cc1sc(-c2ccccc2)nc1-c1ccc(Cl)cc1 [Fentiazac] | 6.56 ± 3.2 |
| Clc1ccc2c(c1)C(N1CCNCC1)=Nc1ccccc1O2 [Amoxapine] | 1.04 ± 0.33 |
| CC[C@H]1OC(=O)[C@H](C)[C@@H](O[C@H]2C[C@@](C)(OC)[C@@H](O)[C@H](C)O2)[C@H](C)[C@@H](O[C@@H]2O[C@H](C)C[C@H](N(C)C)[C@H]2O)[C@](C)(O)C[C@@H](C)[C@@H]2N[C@@H](COCCOC)O[C@H]([C@H]2C)[C@]1(C)O [Dirithromycin] | 1 ± 0.51 |
| CCOC(=O)[N-]c1c[n+](N2CCOCC2)no1 [Molsidomine] | 0.9 ± 0.41 |
| NC[C@@H]1O[C@H](O[C@H]2[C@@H](O)[C@H](O[C@@H]3[C@@H](O)[C@H](N)C[C@H](N)[C@H]3O[C@H]3O[C@H](CO)[C@@H](O)[C@H](O)[C@H]3N)O[C@@H]2CO)[C@H](N)[C@@H](O)[C@@H]1O [Paromomycin sulfate] | 0.691 ± 0.18 |
| CN(C)CCC(c1ccccc1)c1ccccn1 (stereo not drawn) [Pheniramine maleate] | 0.928 ± 0.19 |
| O=C(O)COC(=O)Cc1ccccc1Nc1c(Cl)cccc1Cl [Aceclofenac] | 3.56 ± 1.8 |
| CCN(CC)CCCC(C)Nc1ccnc2cc(Cl)ccc12 (stereo not drawn) [Chloroquine diphosphate] | 1.16 ± 0.51 |
| COc1ccc(C(=O)NCc2cccnc2)cc1C(=O)NCc1cccnc1 [Picotamide monohydrate] | 0.955 ± 0.31 |
| CCN(Cc1ccncc1)C(=O)C(CO)c1ccccc1 (stereo not drawn) [Tropicamide] | 0.966 ± 0.68 |
| Cc1c(C)c2c(c(C)c1O)CCC(C)(C(=O)O)O2 (stereo not drawn) [Trolox] | 0.733 ± 0.23 |
| C#CCN[C@@H]1CCc2ccccc21 [Rasagiline] | 1.13 ± 0.38 |
| CNC(=C[N+](=O)[O-])NCCSCc1csc(CN(C)C)n1 [Nizatidine] | 0.966 ± 0.41 |
| C[C@](N)(Cc1ccc(O)c(O)c1)C(=O)O [Methyldopa (L,-)] | 1.03 ± 0.18 |
| CNc1ncnc2c1ncn2[C@@H]1O[C@H](CO)[C@@H](O)[C@H]1O [N6-methyladenosine] | 0.849 ± 0.21 |
| Nc1ccc(S(=O)(=O)c2ccc(N)cc2)cc1 [Dapsone] | 1.08 ± 0.44 |
| CC(C)C(=O)c1c(C(C)C)nn2ccccc12 [Ibudilast] | 0.785 ± 0.21 |
| OC(CCN1CCCC1)(c1ccccc1)C1CCCCC1 (stereo not drawn) [Procyclidine hydrochloride] | 0.639 ± 0.26 |
| C=C1c2c(Cl)ccc(O)c2C(=O)C2=C(O)[C@]3(O)C(=O)C(C(N)=O)=C(O)[C@@H](N(C)C)[C@@H]3[C@@H](O)[C@H]12.O=C(O)c1cc(S(=O)(=O)O)ccc1O [Meclocycline sulfosalicylate] | 1.02 ± 0.24 |
| CCOC(=O)[C@H](CCc1ccccc1)N[C@@H](C)C(=O)N1Cc2ccccc2C[C@H]1C(=O)O [Quinapril hydrochloride] | 0.927 ± 0.39 |
| O=C(Nc1ccc([N+](=O)[O-])cc1Cl)c1cc(Cl)ccc1O [Niclosamide] | 1.53 ± 0.67 |
| COc1ccc2c(c1)c(CC(=O)O)c(C)n2C(=O)c1ccc(Cl)cc1 [Indomethacin] | 3.64 ± 1.7 |
| COc1cc(N)c(Cl)cc1C(=O)NC1CCN(Cc2ccccc2)CC1 [Clebopride maleate] | 0.962 ± 0.3 |
| NCCC[C@H](N)CC(=O)N[C@H]1CNC(=O)[C@H]([C@H]2C[C@H](O)NC(N)=N2)NC(=O)/C(=C/NC(N)=O)NC(=O)[C@H](CO)NC(=O)[C@H](CO)NC1=O [Viomycin sulfate] | 1.23 ± 0.3 |
| O=C(O)c1cc(=O)c2c(OCC(O)COc3cccc4oc(C(=O)O)cc(=O)c34)cccc2o1 [Cromolyn disodium salt] | 0.753 ± 0.22 |
